Screening results from PubChem.
p53ts 39C kill: p53ts cell cytotoxicity, nonpermissive temperature; H1299-p53A138V viability at 39C, ATP luminescence, 24 h; Potency, µM (titrated, usually from 46.1 µM), inactives show top-dose activity change, negative = cell killing, most hits filed as cytotoxic; actives 1.5% (n = 130,000); also: nearly all actives have a fitted effect of over 55% in size
Luciferase inh: blocks Photinus pyralis firefly luciferase activity | AID 411 | actives 2.2% (n = 72,000) | P08659 | purified firefly luciferase, luminescence, 8 min | Potency, µM (titrated, usually from 57.1 µM), for the others: at the highest dose activity change, negative = inhibition, hits mostly inhibitors; also: nearly all actives have a fitted effect of over 40% in size
Target sequence (P08659 whole entry, looked up): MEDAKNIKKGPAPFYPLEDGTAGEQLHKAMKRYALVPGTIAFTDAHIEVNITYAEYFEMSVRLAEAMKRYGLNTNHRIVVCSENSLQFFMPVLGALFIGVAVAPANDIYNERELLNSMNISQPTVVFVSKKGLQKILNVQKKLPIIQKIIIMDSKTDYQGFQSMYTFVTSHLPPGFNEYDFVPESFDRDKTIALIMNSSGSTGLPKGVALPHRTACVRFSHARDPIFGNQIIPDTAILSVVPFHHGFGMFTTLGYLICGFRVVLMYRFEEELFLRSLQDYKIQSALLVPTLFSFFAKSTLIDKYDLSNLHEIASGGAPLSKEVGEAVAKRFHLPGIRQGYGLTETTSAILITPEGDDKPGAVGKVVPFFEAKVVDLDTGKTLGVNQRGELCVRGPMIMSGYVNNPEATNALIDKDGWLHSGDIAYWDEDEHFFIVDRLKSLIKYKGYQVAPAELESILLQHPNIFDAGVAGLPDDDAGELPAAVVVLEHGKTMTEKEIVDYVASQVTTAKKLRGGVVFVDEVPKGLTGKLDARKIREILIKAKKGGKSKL
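Inhibition of light generation by firefly luciferase from ATP and luciferin was profiled with concentration-response curves per sample, ATP held at 10 uM within the enzyme's linear range. Plates were read by luminescence after an 8-minute ambient incubation.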
p53ts 32C tox: cytotoxicity in p53ts cells at permissive temperature | actives 0.93% (n = 130,000) | H1299-p53A138V at 32C, ATP luminescence viability, 24 h | Potency, µM (highest dose often 46.1 µM), inactives show at the highest dose activity change, negative = cytotoxicity, hits mostly cytotoxic;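 also: 0% = DMSO and -100% = full killing by reference compound; nearly all actives have a fitted effect of over 55% in size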
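ATP-content luminescence (ATPlite) read-out after 24 h compound exposure at 32C in H1299-p53A138V cells (600/well). Tested up to 46 uM. Normalized to DMSO (0%) and 100 uM tamoxifen (100% killing); Hill-fit AC50.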
* marks the source's active call; other numbers are inactive results; [ ] = another dose, or the depositor's remark. An excerpt weighted towards active compounds, which were near 2.6% of everything screened. Calls follow the shape of the dose curve; as a rule, active = well fitted curve in the direction sought with a large enough effect; inconclusive = small, poorly fitted or top-dose-only effect, or another doubt; inactive = no such curve, though single readings can be large; an effect the other way counts as inactive or inconclusive. Unless noted, % is scaled to controls: 0 for no effect and ±100 for the full control effect; potency is read from the fitted curve at half-maximal effect.

COc1ccccc1N1CCN(CCN(C(=O)c2ccc(I)cc2)c2ccccn2)CC1 was read as Luciferase inh 5%.
Screening COc1ccc2c(c1)c1c(c(=O)n(Cc3ccccc3)c(=O)n1CC(=O)Nc1ccc(C)cc1C)n2C returned p53ts 39C kill -14% and p53ts 32C tox 2%.
`COc1ccc(Nc2cc(C(=O)NCc3ccccc3)c3ccccc3n2)cc1OC` gave p53ts 39C kill 16% and p53ts 32C tox 4%.
`CCc1ccc(C(=O)c2cn(CC(=O)NCc3ccc(C)cc3)c3nc(C)ccc3c2=O)cc1` gave p53ts 39C kill -16% and p53ts 32C tox 8%.
Screening Cc1ccc(-n2nnnc2SCC(=O)NC(=O)Nc2ccc3c(c2)OCCO3)cc1 returned p53ts 39C kill -22%, Luciferase inh -5% and p53ts 32C tox -19%.
`c1ccc(Nc2nc(-c3cccnc3)cs2)nc1` gave p53ts 39C kill 16µM*, Luciferase inh 4µM* and p53ts 32C tox inconclusive.
For c1ccc2c(c1)Sc1ccccc1-n1cnnc1-2 the results were p53ts 39C kill -2% and p53ts 32C tox -3%.
For Cc1ccc2oc(-c3cccc(NC(=O)Cc4ccc(Cl)cc4)c3)nc2c1 the results were p53ts 39C kill 0% and p53ts 32C tox 3%.
For Cc1cc(C(=O)NCCC2=CCCCC2)c(C)o1 the results were p53ts 39C kill -8%, Luciferase inh 16µM* and p53ts 32C tox -25%.
For Cc1c(C(=O)Nc2cccc(C(F)(F)F)c2)oc2ccc3c(c12)C(=O)CC(C)(C)O3 the results were p53ts 39C kill 16µM* and p53ts 32C tox -29%.
Screening COc1ccc(/C=N/Nc2nncc3ccccc23)cc1 returned p53ts 39C kill 3.2µM*.
Cc1nnc(SCC(=O)NCc2cccc(F)c2)c2nn(-c3ccccc3)c(C)c12 was read as p53ts 39C kill 5% and p53ts 32C tox 19%.
Screening O=S(=O)(Nc1cccc(-c2ccc(N3CCCCC3)nn2)c1)c1cccc(F)c1 returned p53ts 39C kill inconclusive and p53ts 32C tox 10µM*.
Screening CCC(=O)C1=C(c2ccc(F)cc2)N(C(=O)CC)n2cnnc2S1 returned p53ts 39C kill 66% and p53ts 32C tox 9%.
Screening CCOc1cc(C#N)c(NC(=O)Cn2nnc(-c3ccc(C)cc3)n2)cc1OCC returned p53ts 39C kill inconclusive and p53ts 32C tox -13%.
Screening COC(=O)COc1cccc(-n2cnnn2)c1 returned p53ts 39C kill -3%, Luciferase inh -3% and p53ts 32C tox 1%.
`CSc1ccccc1NC(=O)CCS(=O)(=O)c1nc(-c2ccc3c(c2)OCO3)cc(C(F)(F)F)n1` gave p53ts 39C kill 4µM* and p53ts 32C tox inconclusive.
Screening COc1cc(OC)cc(C(=O)Nc2cccc(-c3cn4cccnc4n3)c2)c1 returned p53ts 39C kill -3% and p53ts 32C tox 2%.
`CC[C@@H](C)[C@H]1O[C@]2(CC[C@@H]1C)C[C@@H]1C[C@H](C/C=C(/C)[C@H](O[C@@H]3C[C@H](OC)[C@H](O[C@@H]4C[C@H](OC)[C@@H](O)[C@H](C)O4)[C@H](C)O3)[C@@H](C)/C=C\C=C3CO[C@@H]4[C@H](O)C(C)=C[C@@H](C(=O)O1)[C@]34O)O2` (tested in a mixture with another compound) gave p53ts 39C kill 13µM*, Luciferase inh -1% and p53ts 32C tox 13µM*.
For COc1ccc(Nc2c3c(nc4ccc(NC(=O)/C=C/c5cc(OC)c(OC)c(OC)c5)cc24)CCCC3)cc1OC the results were p53ts 39C kill 10µM* and p53ts 32C tox 13µM*.
For CCC1CCCCN1S(=O)(=O)c1cc2c(cc1C)NC(=O)CO2 (centres undefined) the results were p53ts 39C kill -23% and p53ts 32C tox 3%.
Screening O=C(Cn1ncc2c3ccccc3n(Cc3ccccc3F)c2c1=O)NCCc1ccc(Cl)cc1 returned p53ts 39C kill -14% and p53ts 32C tox 13%.
`COc1ccc(-c2nc(C#N)c(NCCc3ccccc3)o2)cc1OC` gave p53ts 39C kill -26%, Luciferase inh 13µM* and p53ts 32C tox -17%.
`O=[N+]([O-])c1ccc2c(N=Nc3ccc4ccccc4c3O)c(O)cc(S(=O)(=O)O)c2c1` gave p53ts 39C kill -12%[9.22 µM], Luciferase inh -16%[11.4 µM] and p53ts 32C tox -6%[9.22 µM].
Screening COc1cccc(NC(=O)N(Cc2cn(C)c3ccccc23)C2CCCCC2)c1 returned p53ts 39C kill inconclusive and p53ts 32C tox -25%.
`CCn1c(SCC(=O)OC(C)C)nnc1-c1cccc(Cl)c1` gave p53ts 39C kill 8%, Luciferase inh 5% and p53ts 32C tox 3%.
`Cc1ccc(C(O)c2nc3ccccc3n2C(C)C)cc1` (centres undefined) gave p53ts 39C kill 15%, Luciferase inh 1% and p53ts 32C tox 7%.
For COc1ccc(C2C(=O)N(C3CCC(C)CC3)CC(=O)N2CCC2=CCCCC2)cc1OC (centres undefined) the results were p53ts 39C kill -3% and p53ts 32C tox 6%.
Screening COc1ccc(S(=O)(=O)Nc2cccc(-c3ccc(N4CCCCCC4)nn3)c2)cc1F returned p53ts 39C kill -26% and p53ts 32C tox -28%.
Screening COc1cccc(NC(=O)CC(C)S(=O)(=O)c2ccc3c(c2)NC(=O)CO3)c1 (centres undefined) returned p53ts 32C tox 0%.
CCOc1ccc(-c2cc(C(=O)NCCc3ccccc3)c3c(-c4ccc(C)cc4)[nH]nc3n2)cc1 was read as p53ts 39C kill 16µM* and p53ts 32C tox -12%.
`CC(C)c1nn2c(=O)cc(COC(=O)c3cccc(NC(=O)c4ccccc4F)c3)nc2s1` gave p53ts 39C kill 1% and p53ts 32C tox -2%.
`COc1ccccc1-c1cc(C(=O)Nc2c(C)nn(Cc3ccc(Cl)cc3)c2C)no1` gave p53ts 39C kill 13µM* and p53ts 32C tox inconclusive.
`CC(C)(C)OC(=O)N1CCC(c2c(C(=O)NCCN3CCC(Cc4ccccc4)CC3)cnn2-c2ccccc2)CC1` gave p53ts 39C kill 32µM* and p53ts 32C tox inconclusive.
For O=C(OCC(=O)c1c[nH]c2ccccc12)c1ccco1 the results were p53ts 39C kill 8%, Luciferase inh 16µM* and p53ts 32C tox -3%.
`O=C(Nc1cccnc1)c1cc(-c2cccc(Cl)c2)on1` gave p53ts 39C kill 23% and p53ts 32C tox 6%.
For Cc1ccc(Cl)cc1NC(=O)c1sc2nc(C)c(C)c(C)c2c1N the results were p53ts 39C kill 23% and p53ts 32C tox -4%.
For C/C(=N\Nc1nc2ccccc2[nH]1)c1cc2ccccc2o1 the results were p53ts 39C kill 13µM* and p53ts 32C tox 16µM*.
`COc1ccc(-c2cc(C(=O)N/N=C/c3ccc(O)cc3)[nH]n2)cc1` gave p53ts 39C kill -27% and p53ts 32C tox inconclusive.
For C=CCOC(=O)c1sc(NC(=O)c2ccco2)nc1C the results were p53ts 39C kill inconclusive, Luciferase inh inconclusive and p53ts 32C tox 10µM*.
Cc1cccc(/C=C(\C#N)c2nc3ccccc3c(=O)[nH]2)c1 was read as p53ts 39C kill 10% and p53ts 32C tox -5%.
`COc1ccc(CNc2nc(-c3ccccc3OC)nc3ccccc23)c(OC)c1` gave p53ts 39C kill -11%, Luciferase inh -1%[2.29 µM] and p53ts 32C tox 25%.
`COc1ccc2cnn(CCOc3ccccc3)c(=O)c2c1OC` gave p53ts 39C kill -25%, Luciferase inh 16µM* and p53ts 32C tox -21%.
CN(c1ccccc1)S(=O)(=O)c1ccc(C(=O)Nc2nnc(-c3ccc(F)cc3)o2)cc1 was read as p53ts 39C kill inconclusive, Luciferase inh -2% and p53ts 32C tox -27%.
